# Data taken from the supplement of paper PMC10849652.
# About 7,900 targets were measured; listed, in parts, are those with a hit and a random draw of the rest. About 0.6% of all pairs of compound and target were hits. Values without a mark were called inactive.
# Tests used:
# Assay in all cases: log2 fold change, soluble protein after heating vs DMSO (PISA); higher = thermal stabilisation; K562 cells, 10 uM, 30 min; active = over 0.2 and 3.5 SD of the protein, either way, in both replicates (recomputed)
# [1] = biological target: YWHAB (UniProt P31946)
# YWHAB, sequence (P31946 whole entry, looked up): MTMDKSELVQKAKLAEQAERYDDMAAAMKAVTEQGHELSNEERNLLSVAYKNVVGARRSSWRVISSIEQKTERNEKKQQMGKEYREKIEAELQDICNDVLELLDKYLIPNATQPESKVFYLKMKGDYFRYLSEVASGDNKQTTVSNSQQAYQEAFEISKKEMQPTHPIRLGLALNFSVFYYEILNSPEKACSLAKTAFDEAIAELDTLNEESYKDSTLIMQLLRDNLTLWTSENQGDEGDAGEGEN
# Procedure, shortened: (§1)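 For each measurement, 10 μM compound was applied for 30 min to K562 cells at 2×10^6 cells/mL. Aliquots were heated for 3 min across 48°C-58°C, pooled, and extracted in PBS with 0.5% NP-40 at 4°C; the supernatant after 21,000xg for 90 min was soluble protein. This was quantified by TMTpro 16plex LC-MS/MS with channel sums equalised, and thermal stability was reported relative to control samples from duplicates, on a log2 fold-change scale.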
# [2] = biological target: YWHAQ (UniProt P27348)
# Procedure, shortened: as §1
# [3] = biological target: YWHAZ (UniProt P63104)
# YWHAZ, sequence (P63104 whole entry, looked up): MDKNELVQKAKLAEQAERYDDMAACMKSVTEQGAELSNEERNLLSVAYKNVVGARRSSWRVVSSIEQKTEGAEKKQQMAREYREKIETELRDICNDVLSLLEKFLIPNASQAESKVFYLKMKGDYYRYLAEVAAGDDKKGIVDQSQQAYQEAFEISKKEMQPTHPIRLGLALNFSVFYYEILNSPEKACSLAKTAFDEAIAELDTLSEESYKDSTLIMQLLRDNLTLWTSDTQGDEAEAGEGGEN
# Procedure, shortened: as §1
# [4] = biological target: YY1 (UniProt P25490)
# YY1, sequence (P25490 whole entry, looked up): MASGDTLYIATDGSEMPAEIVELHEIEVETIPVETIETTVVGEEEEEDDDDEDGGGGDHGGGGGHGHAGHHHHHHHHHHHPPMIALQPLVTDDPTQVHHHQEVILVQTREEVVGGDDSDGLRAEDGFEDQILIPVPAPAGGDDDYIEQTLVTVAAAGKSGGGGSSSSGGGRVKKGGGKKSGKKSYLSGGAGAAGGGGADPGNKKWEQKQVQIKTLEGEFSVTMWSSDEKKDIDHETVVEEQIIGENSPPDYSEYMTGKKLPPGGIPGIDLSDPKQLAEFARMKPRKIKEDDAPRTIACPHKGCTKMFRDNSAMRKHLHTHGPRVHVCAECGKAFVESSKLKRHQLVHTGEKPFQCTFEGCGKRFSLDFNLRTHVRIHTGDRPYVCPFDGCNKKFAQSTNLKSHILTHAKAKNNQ
# Procedure, shortened: as §1
# [5] = biological target: ZADH2 (UniProt Q8N4Q0)
# Procedure, shortened: as §1
# [6] = biological target: ZBTB21 (UniProt Q9ULJ3)
# Procedure, shortened: as §1
# [7] = biological target: ZBTB43 (UniProt O43298)
# Procedure, shortened: as §1
# [8] = biological target: ZC3H18 (UniProt Q86VM9)
# ZC3H18, sequence (Q86VM9 whole entry, looked up): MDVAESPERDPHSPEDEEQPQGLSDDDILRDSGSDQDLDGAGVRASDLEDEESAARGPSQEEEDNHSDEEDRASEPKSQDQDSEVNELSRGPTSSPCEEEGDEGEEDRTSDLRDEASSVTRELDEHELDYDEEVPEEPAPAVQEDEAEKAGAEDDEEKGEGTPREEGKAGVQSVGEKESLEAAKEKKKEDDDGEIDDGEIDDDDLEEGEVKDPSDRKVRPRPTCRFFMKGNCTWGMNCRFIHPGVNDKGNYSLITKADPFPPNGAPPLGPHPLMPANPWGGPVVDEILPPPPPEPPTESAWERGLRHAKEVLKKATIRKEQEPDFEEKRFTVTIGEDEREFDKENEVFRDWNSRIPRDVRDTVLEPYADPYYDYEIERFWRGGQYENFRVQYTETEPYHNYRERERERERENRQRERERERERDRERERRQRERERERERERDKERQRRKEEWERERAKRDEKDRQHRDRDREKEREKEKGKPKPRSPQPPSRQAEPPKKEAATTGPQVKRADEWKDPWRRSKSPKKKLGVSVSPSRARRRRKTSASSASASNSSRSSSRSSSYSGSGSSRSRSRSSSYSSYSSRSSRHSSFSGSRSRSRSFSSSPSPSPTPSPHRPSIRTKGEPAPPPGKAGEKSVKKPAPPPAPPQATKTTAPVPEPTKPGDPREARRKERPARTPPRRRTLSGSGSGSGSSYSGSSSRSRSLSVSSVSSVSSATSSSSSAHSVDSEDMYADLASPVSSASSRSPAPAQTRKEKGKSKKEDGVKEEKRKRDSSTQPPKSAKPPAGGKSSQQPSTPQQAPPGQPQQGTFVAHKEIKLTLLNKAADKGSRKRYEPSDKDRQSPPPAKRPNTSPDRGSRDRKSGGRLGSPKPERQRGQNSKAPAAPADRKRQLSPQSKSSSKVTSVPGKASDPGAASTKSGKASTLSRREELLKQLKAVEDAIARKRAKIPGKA
# Procedure, shortened: as §1
# [9] = biological target: ZC3H8 (UniProt Q8N5P1)
# Procedure, shortened: as §1
# [10] = biological target: ZC3HC1 (UniProt Q86WB0)
# ZC3HC1, sequence (Q86WB0 whole entry, looked up): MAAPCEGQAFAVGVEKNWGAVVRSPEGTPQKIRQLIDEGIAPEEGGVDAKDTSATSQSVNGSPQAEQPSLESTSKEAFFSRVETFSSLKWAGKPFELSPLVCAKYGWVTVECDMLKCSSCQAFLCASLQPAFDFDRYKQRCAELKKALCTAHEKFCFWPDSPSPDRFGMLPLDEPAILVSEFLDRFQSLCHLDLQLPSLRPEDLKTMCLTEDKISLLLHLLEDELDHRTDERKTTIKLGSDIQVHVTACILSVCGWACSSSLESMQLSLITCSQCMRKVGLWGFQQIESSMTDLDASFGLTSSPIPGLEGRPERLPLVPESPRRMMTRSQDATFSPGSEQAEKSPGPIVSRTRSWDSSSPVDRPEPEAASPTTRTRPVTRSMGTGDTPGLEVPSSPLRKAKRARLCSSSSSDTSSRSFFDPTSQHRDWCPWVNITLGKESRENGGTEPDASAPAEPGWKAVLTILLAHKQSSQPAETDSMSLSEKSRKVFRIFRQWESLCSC
# Procedure, shortened: as §1
# [11] = biological target: ZCCHC17 (UniProt Q9NP64)
# ZCCHC17, sequence (Q9NP64 whole entry, looked up): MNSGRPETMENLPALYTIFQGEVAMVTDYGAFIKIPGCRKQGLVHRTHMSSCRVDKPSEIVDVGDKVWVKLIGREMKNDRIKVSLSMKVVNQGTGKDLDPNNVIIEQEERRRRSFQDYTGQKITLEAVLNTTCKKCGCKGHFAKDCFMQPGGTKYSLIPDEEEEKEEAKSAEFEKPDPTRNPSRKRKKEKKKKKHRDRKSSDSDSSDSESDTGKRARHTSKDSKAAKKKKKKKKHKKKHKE
# Procedure, shortened: as §1
# [12] = biological target: ZCCHC9 (UniProt Q8N567)
# Procedure, shortened: as §1
# [13] = biological target: ZDHHC17 (UniProt Q8IUH5)
# Procedure, shortened: as §1
# [14] = biological target: ZDHHC20 (UniProt Q5W0Z9)
# ZDHHC20, sequence (Q5W0Z9 whole entry, looked up): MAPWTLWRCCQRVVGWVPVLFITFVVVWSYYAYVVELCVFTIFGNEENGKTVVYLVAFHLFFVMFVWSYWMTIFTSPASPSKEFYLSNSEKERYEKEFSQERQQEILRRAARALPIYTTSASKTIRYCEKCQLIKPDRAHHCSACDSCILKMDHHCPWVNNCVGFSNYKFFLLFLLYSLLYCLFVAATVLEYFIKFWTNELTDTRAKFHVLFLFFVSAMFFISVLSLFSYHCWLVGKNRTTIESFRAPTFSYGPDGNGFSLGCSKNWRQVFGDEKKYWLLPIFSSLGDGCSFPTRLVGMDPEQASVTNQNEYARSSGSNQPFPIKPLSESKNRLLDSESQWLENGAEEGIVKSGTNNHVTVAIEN
# Procedure, shortened: as §1
# [15] = biological target: ZDHHC5 (UniProt Q9C0B5)
# ZDHHC5, sequence (Q9C0B5 whole entry, looked up): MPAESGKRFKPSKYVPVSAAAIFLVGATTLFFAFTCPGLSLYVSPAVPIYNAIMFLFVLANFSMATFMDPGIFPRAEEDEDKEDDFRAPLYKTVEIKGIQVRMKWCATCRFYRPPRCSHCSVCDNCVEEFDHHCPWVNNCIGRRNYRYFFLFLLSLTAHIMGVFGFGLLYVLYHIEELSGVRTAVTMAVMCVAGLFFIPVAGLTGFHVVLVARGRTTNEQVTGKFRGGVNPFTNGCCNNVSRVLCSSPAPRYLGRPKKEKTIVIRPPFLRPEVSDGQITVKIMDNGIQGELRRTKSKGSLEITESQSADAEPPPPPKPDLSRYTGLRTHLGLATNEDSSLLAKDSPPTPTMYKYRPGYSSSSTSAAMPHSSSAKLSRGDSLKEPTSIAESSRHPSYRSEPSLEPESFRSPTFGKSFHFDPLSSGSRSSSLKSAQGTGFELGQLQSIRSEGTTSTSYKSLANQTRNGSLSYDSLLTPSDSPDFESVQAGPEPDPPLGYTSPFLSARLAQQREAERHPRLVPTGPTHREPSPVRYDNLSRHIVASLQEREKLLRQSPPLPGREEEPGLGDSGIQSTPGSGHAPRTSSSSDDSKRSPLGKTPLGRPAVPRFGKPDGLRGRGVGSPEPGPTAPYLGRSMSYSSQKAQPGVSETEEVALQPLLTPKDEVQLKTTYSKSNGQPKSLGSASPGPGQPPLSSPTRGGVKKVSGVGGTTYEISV
# Procedure, shortened: as §1
# [16] = biological target: ZDHHC7 isoform 2 (UniProt Q9NXF8)
# ZDHHC7 isoform 2, sequence (Q9NXF8 whole entry, looked up, canonical isoform): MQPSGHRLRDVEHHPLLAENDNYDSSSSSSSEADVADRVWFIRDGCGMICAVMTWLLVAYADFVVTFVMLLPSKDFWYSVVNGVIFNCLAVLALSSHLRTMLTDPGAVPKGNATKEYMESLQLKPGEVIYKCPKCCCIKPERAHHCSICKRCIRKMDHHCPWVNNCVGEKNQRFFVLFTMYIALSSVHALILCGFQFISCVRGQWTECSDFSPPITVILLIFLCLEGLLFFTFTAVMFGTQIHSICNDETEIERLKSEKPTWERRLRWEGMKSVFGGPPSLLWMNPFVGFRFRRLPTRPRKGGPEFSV
# Procedure, shortened: as §1
# [17] = biological target: ZBTB17 isoform 2 (UniProt Q13105)
# ZBTB17 isoform 2, sequence (Q13105 whole entry, looked up, canonical isoform): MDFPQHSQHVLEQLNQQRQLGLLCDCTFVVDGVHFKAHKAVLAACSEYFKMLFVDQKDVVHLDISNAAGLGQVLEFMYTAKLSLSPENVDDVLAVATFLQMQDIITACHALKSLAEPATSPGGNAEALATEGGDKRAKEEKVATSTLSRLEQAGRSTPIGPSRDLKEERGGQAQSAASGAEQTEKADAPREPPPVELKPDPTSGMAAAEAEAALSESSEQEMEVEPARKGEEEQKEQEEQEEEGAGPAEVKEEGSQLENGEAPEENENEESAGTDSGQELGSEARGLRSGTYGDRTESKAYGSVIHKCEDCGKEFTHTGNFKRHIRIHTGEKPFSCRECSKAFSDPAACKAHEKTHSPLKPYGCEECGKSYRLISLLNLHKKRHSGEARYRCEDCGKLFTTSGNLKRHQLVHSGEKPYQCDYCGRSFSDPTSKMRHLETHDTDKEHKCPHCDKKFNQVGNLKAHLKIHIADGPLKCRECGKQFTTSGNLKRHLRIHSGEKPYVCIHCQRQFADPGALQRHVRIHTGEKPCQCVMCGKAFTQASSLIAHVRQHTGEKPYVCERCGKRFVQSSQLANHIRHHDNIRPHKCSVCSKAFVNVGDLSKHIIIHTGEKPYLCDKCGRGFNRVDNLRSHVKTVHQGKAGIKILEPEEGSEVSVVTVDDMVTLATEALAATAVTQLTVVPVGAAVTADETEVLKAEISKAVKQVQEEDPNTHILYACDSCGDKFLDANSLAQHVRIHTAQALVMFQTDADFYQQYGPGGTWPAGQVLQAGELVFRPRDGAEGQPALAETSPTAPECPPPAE
# Procedure, shortened: as §1
# [18] = biological target: ZDHHC8 isoform 3 (UniProt Q9ULC8)
# Procedure, shortened: as §1
# [19] = biological target: ZDHHC6 (UniProt Q9H6R6)
# Procedure, shortened: as §1
SMILES,log2 fold change [1],log2 fold change [2],log2 fold change [3],log2 fold change [4],log2 fold change [5],log2 fold change [6],log2 fold change [7],log2 fold change [8],log2 fold change [9],log2 fold change [10],log2 fold change [11],log2 fold change [12],log2 fold change [13],log2 fold change [14],log2 fold change [15],log2 fold change [16],log2 fold change [17],log2 fold change [18],log2 fold change [19]
CNC(=O)c1ccc(Nc2ncc(C(F)(F)F)c(NCc3nccnc3N(C)S(C)(=O)=O)n2)cc1 [defactinib],-0.022,0,0,-0.299 (active),0.025,-0.033,0.063,-0.234,0.228,-0.227,0.149,0.216,-0.007,-0.231,-0.097,0.001,,,
C#Cc1cccc(Nc2ncnc3cc(OCCOC)c(OCCOC)cc23)c1 [erlotinib],0.011,-0.07,0.011,-0.019,0.005,0.235,0.081,-0.066,-0.091,0.075,,-0.099,0.091,0.163,0.028,0.09,-0.048,,
NC(=O)Nc1cc(-c2cccc(F)c2)sc1C(=O)N[C@H]1CCCNC1,-0.027,0.065,0.098,0.037,-0.074,-0.083,-0.018,-0.037,0.025,-0.016,-0.064,-0.11,0.084,-0.219,-0.081,,-0.032,,
Cc1cn(-c2cc(NC(=O)c3ccc(C)c(Nc4nccc(-c5cccnc5)n4)c3)cc(C(F)(F)F)c2)cn1 [nilotinib],0.039,0.018,0.04,-0.033,0.04,0.023,-0.157,0.099,0.016,-0.052,,-0.046,-0.004,0.016,0.091,0.104,,0.086,
NC(=O)c1ccc2nc(-c3ccc(Oc4ccc(Cl)cc4)cc3)[nH]c2c1,-0.012,-0.021,0.011,0.03,0.052,0.053,0.037,0.045,0.027,-0.034,,0.025,-0.046,0.14,0.027,0.022,0.03,,
CNC(=O)c1ccccc1Nc1nc(Nc2ccc(N3CCOCC3)cc2OC)ncc1Cl,0.019,0.049,-0.013,-0.046,-0.051,-0.012,-0.007,-0.01,0.019,0.067,,0.058,0.146,0,0.006,-0.016,-0.041,,
CON(C)C(=O)N1N=C(c2cc(F)ccc2F)S[C@@]1(CCCN)c1ccccc1 [filanesib],-0.044,-0.086,-0.027,-0.006,0.065,0.075,-0.024,0.217,0.191,-0.042,0.565 (active),0.527 (active),-0.219,0.008,0.048,,-0.026,,
CN1CCC(CNc2ccc3ncc(-c4cccc(OC(F)(F)F)c4)n3n2)CC1,-0.042,0.585,0.035,-0.21,0.023,-0.149,0.032,-0.044,0.397 (active),-0.402 (active),,0.181,0.065,0.035,0.31 (active),-0.415 (active),,,0.011
CCCS(=O)(=O)Nc1ccc(F)c(C(=O)c2c[nH]c3ncc(-c4ccc(Cl)cc4)cc23)c1F [vemurafenib],0.021,0.284,0.037,0.03,0,-0.032,0.044,-0.025,-0.071,0.09,-0.396,-0.11,0.016,0.049,-0.021,-0.016,,,
CS(=O)(=O)c1ccc(-c2cnc(N)c(C(=O)Nc3ccccc3)n2)cc1,0.017,-0.013,-0.017,-0.061,-0.063,0.048,0.021,-0.056,0,0.066,-0.069,0.1,-0.005,0.067,0.129,,-0.013,,
Cc1cccc(CC(=O)N2CCc3c2ccc(-c2cn(C)c4ncnc(N)c24)c3F)n1,-0.058,0.694 (active),0.029,0.003,-0.041,0.016,-0.025,-0.063,0.026,0.029,,-0.048,-0.082,0.021,-0.067,-0.06,,,0.097
Cc1ccc(NC(=O)c2cccc(C(C)(C)C#N)c2)cc1Nc1ccc2ncn(C)c(=O)c2c1,0.016,0.184,0.025,0.035,0.453 (active),-0.03,0.004,0,-0.021,0.011,-0.065,-0.227,0.076,-0.067,0.048,,0.018,,
Cc1nc(Nc2n[nH]c3c2CN(C(=O)N[C@H](CN(C)C)c2ccccc2)C3(C)C)c2sccc2n1,-0.002,-0.033,-0.015,-0.304 (active),-0.127,-0.093,0.043,-0.145,0.081,-0.103,,0.159,-0.012,-0.02,-0.037,0.046,,0.013,
